Shiga toxin inh: A qHTS for Small Molecule Inhibitors of Shiga Toxin. inhibition, % at 38.7 µM. AID 2315, 2010. Vero cells, Shiga toxin protein synthesis inhibition reporter. 290,000 compounds, 9.2% hits; in the data active = inhibition mostly above about 28%, no sharp cut-off; inactive = mostly below about 43%; note: 0% is about no effect
Cycloheximide cs: Cycloheximide Counterscreen for Small Molecule Inhibitors of Shiga Toxin; AID 2314, 2010; cell reporter, cycloheximide protein synthesis inhibition counterscreen; 300,000 compounds, 12% hits; max response, %; in the data active = max response mostly above about 13%, no sharp cut-off; inactive = mostly below about 14%; note: read at 38.3 µM for the half of the compounds with a filed dose; 0% is about no effect
Tb PYK inh: qHTS of Trypanosoma Brucei Inhibitors. AID 624173, 2012. pyruvate kinase (Trypanosoma brucei), Q57TT1. 410,000 compounds, 0.12% hits. Potency, µM (titrated, usually from 76.8 µM), without a hit: top-dose activity, negative = inhibition, usual class: inhibitors. TbPYK enzyme, Kinase-Glo Plus ATP luminescence, 45 min; note: potency is the fitted concentration of half-maximal effect; % is set by controls: 0 for no effect and ±100 for the full control effect; nearly all actives have a fitted effect of over 50% in size
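TbPYK + substrate in 50 mM TEA pH 7.2, 100 mM KCl, 10 mM MgCl2, 0.05% BSA, 0.01% Tween-20; cpd pinned; ADP 130 uM final; 45 min RT; Kinase-Glo Plus 10 min; luminescence endpoint.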
RE007 growth inh: qHTS Assay for Inhibitors of the HIV-1 protein Vpr; S. pombe RE007 Vpr strain, BacTiter-Glo ATP luminescence, 24 h; Potency, µM (highest dose often 92.2 µM), inactives show top-dose activity change, negative = less growth, hits mostly inhibitors; 360,000 compounds, 0.21% hits; AID 651644, 2012; active = well fitted falling curve with a large enough effect; note: potency is the fitted concentration of half-maximal effect; % is set by controls: 0 for no effect and ±100 for the full control effect; nearly all actives have a fitted effect of over 50% in size
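Fission yeast strain RE007, carrying one chromosomally integrated HIV-1 vpr copy, was seeded at OD 0.01 in PMG+AL medium with 23 nL pinned compound. After 24 h at 30 °C and 99% humidity, viability was read by BacTiter-Glo luminescence.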
LmPK inhibitor: qHTS Assay for Inhibitors of Leishmania Mexicana Pyruvate Kinase (LmPK); purified LmPK, Kinase-Glo ATP luminescence, 1 h; Q27686; AID 1721, 2009; 290,000 compounds, 0.37% hits; Potency, µM (doses to about 57.5 µM), without a hit: at the top dose activity change, negative = inhibition, usual class: inhibitors; note: potency is the fitted concentration of half-maximal effect; % is set by controls: 0 for no effect and ±100 for the full control effect
Target sequence (Q27686 whole entry, looked up): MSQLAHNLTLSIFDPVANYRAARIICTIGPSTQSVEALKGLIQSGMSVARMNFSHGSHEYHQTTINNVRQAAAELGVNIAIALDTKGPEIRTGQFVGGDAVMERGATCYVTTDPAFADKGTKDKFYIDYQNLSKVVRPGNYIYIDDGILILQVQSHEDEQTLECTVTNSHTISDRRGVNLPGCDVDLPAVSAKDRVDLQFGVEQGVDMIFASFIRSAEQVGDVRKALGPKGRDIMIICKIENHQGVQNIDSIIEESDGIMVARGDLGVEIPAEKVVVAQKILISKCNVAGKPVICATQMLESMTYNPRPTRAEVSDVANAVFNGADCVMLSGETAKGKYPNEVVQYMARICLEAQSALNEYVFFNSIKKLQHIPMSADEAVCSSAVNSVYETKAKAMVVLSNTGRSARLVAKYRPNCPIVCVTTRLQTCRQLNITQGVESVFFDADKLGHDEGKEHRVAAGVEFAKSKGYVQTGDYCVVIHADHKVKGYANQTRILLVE
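Kinase-Glo luminescence read after 1 h RT reaction of 0.1 nM LmPK with 0.5 mM PEP and 0.1 mM ADP. Activity scaled between uninhibited and enzyme-free controls.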
Giardia FBPA inh: qHTS Assay for Inhibitors of Fructose-1,6-bisphosphate Aldolase from Giardia Lamblia. A8B2U2. purified Giardia FBPA. 290,000 compounds, 0.71% hits. Potency, µM (doses to about 59.6 µM), for inactives: at the top dose activity, negative = inhibition, actives largely listed as inhibitors. AID 2451, 2010; note: potency is the fitted concentration of half-maximal effect; % is set by controls: 0 for no effect and ±100 for the full control effect; nearly all actives have a fitted effect of over 55% in size
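40 nM FBPA preincubated 10 min at RT with compound (up to 57.5 uM final), then substrate plus GAPDH/TPI/NAD/arsenate coupling and diaphorase/resazurin added. Fluorescence read after 20 min at RT, 525/598 nm.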
* = called active by the depositor; ? = inconclusive; . = no result shown; + = active, no number; ! = not confirmed by another sample; [ ] = dose if it differs, or a comment. Shown is part of a subset that was picked to be rich in hits. Unless noted, calls come from the whole dose curve; as a rule, active = well fitted curve in the direction sought with a large enough effect; inconclusive = small, poorly fitted or top-dose-only effect, or another doubt; inactive = no such curve, though single readings can be large; an effect the other way counts as inactive or inconclusive.

SMILES	Shiga toxin inh	Cycloheximide cs	Tb PYK inh	RE007 growth inh	LmPK inhibitor	Giardia FBPA inh
CN(C)c1cccc(-c2nnc(SCCCC#N)o2)c1	90.9*	49.3*	1.5%	6.7%	-2.7%	-15.6%
Cc1ccc(C)c(N2CCN(c3nc4ccc(Cl)cc4n4cnnc34)CC2)c1	.	.	3.6%	.	.	.
CS(=O)(=O)N1CCN(c2ccc(NC(=O)c3cc4ccccc4o3)cc2)CC1	21.2	18.8*	-2.5%	14.5%	4.0%	8.6%
CCCN1CCN(C(=O)c2cc(COc3ccc(F)c(F)c3)on2)CC1	39.9*	28.6*	9.8%	-5.7%	-2.2%	-4.0%
COC(=O)Cc1ccc(NC(=S)NCCO)cc1	2.5	0.5	-0.4%	2.4%	4.7%	-0.9%
CCc1ccc(CNc2ccc3c(c2)ncn3C)cc1	72.7*	24.7*	-5.5%	-18.0%	-5.5%	-8.7%
CCCCCc1nnc(NC(=O)NS(=O)(=O)c2ccc(C)cc2)s1	18.9	-3.6	-1.8%	-1.5%	4.7%	6.2%
O=C(N=C1c2ccccc2CN1c1ccc(F)c(F)c1)c1cccnc1	39.4	28.7*	-1.2%	-19.8%	3.9%	-4.9%
COCCCNCCOc1ccc(C(C)(C)c2ccccc2)cc1	-11.3	-7.6	26.0%	5.1%	-1.0%	-14.3%
CCc1nc(SCc2ccc(OCC(C)C)cc2)n[nH]1	58.2*	31.6*	-0.1%	-11.6%	4.0%	-19.4%
O=C(NC(=S)N1CCCc2ccccc21)c1ccc(Br)cc1	31.7	21.8*	-21.2%	-8.9%	8.3%	-24.3%
CCOc1ccc(NC(=O)CN2C(=O)C3CCCN3C2=O)cc1 (stereo unspecified)	+	15.0*	-2.4%	-9.2%	0.7%	0.5%
OC(c1nc2ccccc2[nH]1)C(O)c1nc2ccccc2[nH]1 (stereo unspecified)	.	21.1*	3.3%	15.6%	-0.1%	1.2%
O=c1cc(-c2ccccc2)[nH]n1-c1ccc([N+](=O)[O-])cc1	71.1*	35.1*	0.0%	-17.4%	-0.1%	0.4%
COc1ccc(CCc2nnc(CCC(=O)NCc3cnc4ccccn34)o2)cc1	17.5	-1.3	7.8%	-14.5%	9.0%	3.5%
CC(C)(C)n1ncc2c(=O)n(CC(=O)NCc3ccc(F)cc3)cnc21	54.5*	27.0*	2.5%	-2.1%	3.0%	10.1%
O=C(O)C1CCCCC1C(=O)Nc1ccc2c(c1)OCCO2 (stereo unspecified)	102.4*	34.4*	3.7%	2.6%	3.1%	4.3%
CC(NC(=O)c1cccs1)C1CCCO1 (stereo unspecified)	2.5	-1.5	0.0%	5.2%	-1.4%	-1.5%
COc1ccc(CNC(=O)C2CC(c3ccc(OC)cc3)=NO2)cc1 (stereo unspecified)	-5.1	-2.2	-3.2%	-1.9%	-6.3%	1.7%
O=C(CSc1nc2ccccc2o1)Nc1ccccc1N1CCOCC1	24.3	-0.1	0.8%	4.7%	-2.3%	-1.0%
CCOc1ccc(NC(=O)Cn2c(=O)n(CCc3ccccc3)c(=O)c3c4c(sc32)CN(C(C)=O)CC4)cc1	.	.	-9.1%	.	.	.
COc1ccccc1OCC(=O)NCc1ccco1	23.8	8.2	2.8%	26.8%	-0.1%	8.0%
Cc1ccc(Nc2nc(N)nc(CSC(=S)N3CCN(c4ccccc4)CC3)n2)cc1	-15.7	-3.6	-7.8%	-12.3%	5.4%	-0.5%
O=C1Nc2ccccc2N=C(c2ccccc2)C1Br (stereo unspecified)	46.1*	13.8	-13.5%	2.5%	0.6%	?
Cc1nn(-c2ccccc2)cc1/C=N/O	28.0	-1.9	-0.1%	-11.1%	4.9%	0.6%
Cc1ccc2nc(-c3ccccc3N)[nH]c2c1	69.6	41.2*	-9.7%	?	?	-22.2%
COc1ccc(C(=O)C[n+]2cccc(Br)c2)cc1	33.5	9.7*	-4.9%	-16.3%	-0.5%	-2.9%
CC(C)(C)c1nc2c(s1)CCc1onc(-c3ccc(Cl)cc3)c1-2	.	.	4.5%	2.3%	.	.
Cc1ccc(C(=O)OCC(=O)c2ccccc2)cc1	48.3*	22.7*	-2.9%	3.3%	-6.8%	-8.9%

High-throughput results (PubChem BioAssay)
